The values below come from article PMC7862700, “An all-to-all approach to the identification of sequence-specific readers for epigenetic DNA modifications on cytosine”.

Test in all cases: DAPPL (digital affinity profiling via proximity ligation, sequencing); 10 mM Tris-HCl pH 7.5, 50 mM NaCl, 1 mM DTT, 4% glycerol, room temperature, 30 min; GST-TFs on glutathione beads, 16-mer random dsDNA library, 0.1% formaldehyde crosslink after washing; high values mean tight binding
Details in all cases: protein: recombinant; tags: N-terminal GST; dsDNA, one strand shown

Assay [1] deals with T1, FLI1 (Homo sapiens, UniProt Q01543 1-452).
T1 sequence: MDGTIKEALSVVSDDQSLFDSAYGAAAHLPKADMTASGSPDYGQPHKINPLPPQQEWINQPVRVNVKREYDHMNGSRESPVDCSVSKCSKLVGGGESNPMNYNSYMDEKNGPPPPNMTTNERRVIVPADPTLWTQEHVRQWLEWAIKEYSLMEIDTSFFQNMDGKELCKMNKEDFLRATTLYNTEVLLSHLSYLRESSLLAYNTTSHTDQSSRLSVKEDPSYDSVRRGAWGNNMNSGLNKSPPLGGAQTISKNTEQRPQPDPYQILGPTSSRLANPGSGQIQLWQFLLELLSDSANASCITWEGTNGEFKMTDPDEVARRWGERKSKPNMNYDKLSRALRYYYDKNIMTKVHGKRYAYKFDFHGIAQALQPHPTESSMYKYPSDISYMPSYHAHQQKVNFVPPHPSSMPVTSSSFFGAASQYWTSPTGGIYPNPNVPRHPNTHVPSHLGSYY
Put shortly:
(§1)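 Binding signal is given per hexamer as its read frequency for a factor divided by its frequency in the tag-only sample. GST-fused human transcription factors were expressed in yeast, captured on glutathione beads, barcoded with DNA and pooled with that sample, then incubated with 200 nmole of a 16-mer random double-stranded DNA library in Tris/NaCl/DTT/glycerol buffer for 30 min at room temperature. The pools were then washed, crosslinked, proximity-ligated, amplified by PCR and sequenced on an Illumina NextSeq500.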

Assay [2] has as its target T2, ELK1 (Homo sapiens, UniProt P19419 1-428).
T2 sequence: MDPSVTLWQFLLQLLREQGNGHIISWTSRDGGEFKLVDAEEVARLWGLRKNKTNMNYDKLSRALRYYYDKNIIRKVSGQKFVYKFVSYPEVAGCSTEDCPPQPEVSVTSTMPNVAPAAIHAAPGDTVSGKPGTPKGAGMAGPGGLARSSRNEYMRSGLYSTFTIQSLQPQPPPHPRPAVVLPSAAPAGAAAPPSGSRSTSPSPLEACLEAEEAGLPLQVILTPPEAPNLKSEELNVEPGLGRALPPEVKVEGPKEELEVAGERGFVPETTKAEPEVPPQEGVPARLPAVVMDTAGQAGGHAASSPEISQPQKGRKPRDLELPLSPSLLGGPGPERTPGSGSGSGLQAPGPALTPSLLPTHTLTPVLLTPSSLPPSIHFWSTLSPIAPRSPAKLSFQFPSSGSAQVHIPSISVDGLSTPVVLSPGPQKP
Put shortly: as §1

In assay [3] the target is T3, GABPA (Homo sapiens, UniProt Q06546 1-454).
T3 sequence: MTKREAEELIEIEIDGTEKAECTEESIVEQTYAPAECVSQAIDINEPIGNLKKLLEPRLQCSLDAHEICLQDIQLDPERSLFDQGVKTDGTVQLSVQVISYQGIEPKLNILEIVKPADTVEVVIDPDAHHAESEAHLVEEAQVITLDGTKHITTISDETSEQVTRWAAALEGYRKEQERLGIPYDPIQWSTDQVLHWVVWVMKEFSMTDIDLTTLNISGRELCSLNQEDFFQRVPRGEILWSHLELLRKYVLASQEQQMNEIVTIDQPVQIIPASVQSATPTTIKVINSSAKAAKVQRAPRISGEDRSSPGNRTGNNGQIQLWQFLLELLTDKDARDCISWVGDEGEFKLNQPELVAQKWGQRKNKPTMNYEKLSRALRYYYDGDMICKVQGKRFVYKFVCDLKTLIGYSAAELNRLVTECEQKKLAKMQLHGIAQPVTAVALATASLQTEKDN
The method in brief:
as §1

Assay [4] concerns the target T4, ERG (Homo sapiens, UniProt P11308 1-479).
T4 sequence: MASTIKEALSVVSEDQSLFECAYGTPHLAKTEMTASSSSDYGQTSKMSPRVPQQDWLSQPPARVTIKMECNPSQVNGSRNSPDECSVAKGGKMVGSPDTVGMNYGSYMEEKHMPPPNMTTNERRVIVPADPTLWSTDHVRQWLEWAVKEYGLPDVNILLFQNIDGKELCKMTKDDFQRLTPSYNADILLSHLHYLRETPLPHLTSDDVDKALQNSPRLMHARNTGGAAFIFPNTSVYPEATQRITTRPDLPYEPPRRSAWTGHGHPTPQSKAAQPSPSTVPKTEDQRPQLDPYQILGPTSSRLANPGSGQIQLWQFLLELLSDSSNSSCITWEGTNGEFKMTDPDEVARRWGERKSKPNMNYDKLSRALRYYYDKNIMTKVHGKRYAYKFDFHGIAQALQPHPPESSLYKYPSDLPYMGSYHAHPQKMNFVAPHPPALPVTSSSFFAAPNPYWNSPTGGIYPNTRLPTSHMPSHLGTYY
Put shortly: as §1

Assay [5] addresses ELF1 (Homo sapiens, UniProt P32519 1-619). The method in brief: as §1
Assay [6] deals with T5, EHF (Homo sapiens, UniProt Q9NZC4 1-300).
T5 sequence: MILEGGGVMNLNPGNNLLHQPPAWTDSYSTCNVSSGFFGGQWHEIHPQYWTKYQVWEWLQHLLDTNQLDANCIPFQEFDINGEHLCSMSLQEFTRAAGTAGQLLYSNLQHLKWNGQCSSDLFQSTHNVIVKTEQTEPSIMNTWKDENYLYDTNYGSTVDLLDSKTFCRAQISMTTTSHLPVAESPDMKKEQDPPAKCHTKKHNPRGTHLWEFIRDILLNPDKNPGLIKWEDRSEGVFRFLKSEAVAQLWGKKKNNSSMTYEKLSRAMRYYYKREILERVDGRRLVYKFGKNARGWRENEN
Put shortly:
as §1

Assay [7] has as its target SPI1 (Homo sapiens, UniProt P17947 1-270). The method in brief:
as §1

Assay [8] concerns the target SPIB (Homo sapiens, UniProt Q01892 1-262). The method in brief:
as §1

The target of assay [9] is T6, ELK3 (Homo sapiens, UniProt P41970 1-407).
T6 sequence: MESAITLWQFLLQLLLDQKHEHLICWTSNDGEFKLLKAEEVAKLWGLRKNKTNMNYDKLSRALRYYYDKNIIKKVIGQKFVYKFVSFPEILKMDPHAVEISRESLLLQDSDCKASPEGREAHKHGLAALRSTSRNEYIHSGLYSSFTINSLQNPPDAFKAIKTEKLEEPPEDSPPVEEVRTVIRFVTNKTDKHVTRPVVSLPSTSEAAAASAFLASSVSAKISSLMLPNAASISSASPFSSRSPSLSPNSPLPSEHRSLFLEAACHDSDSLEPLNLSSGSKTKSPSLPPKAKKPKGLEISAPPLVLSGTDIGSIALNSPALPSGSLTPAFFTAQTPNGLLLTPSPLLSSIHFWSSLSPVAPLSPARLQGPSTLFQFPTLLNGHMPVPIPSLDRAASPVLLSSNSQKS
Put shortly:
as §1

ELF1, sequence (P32519 whole entry): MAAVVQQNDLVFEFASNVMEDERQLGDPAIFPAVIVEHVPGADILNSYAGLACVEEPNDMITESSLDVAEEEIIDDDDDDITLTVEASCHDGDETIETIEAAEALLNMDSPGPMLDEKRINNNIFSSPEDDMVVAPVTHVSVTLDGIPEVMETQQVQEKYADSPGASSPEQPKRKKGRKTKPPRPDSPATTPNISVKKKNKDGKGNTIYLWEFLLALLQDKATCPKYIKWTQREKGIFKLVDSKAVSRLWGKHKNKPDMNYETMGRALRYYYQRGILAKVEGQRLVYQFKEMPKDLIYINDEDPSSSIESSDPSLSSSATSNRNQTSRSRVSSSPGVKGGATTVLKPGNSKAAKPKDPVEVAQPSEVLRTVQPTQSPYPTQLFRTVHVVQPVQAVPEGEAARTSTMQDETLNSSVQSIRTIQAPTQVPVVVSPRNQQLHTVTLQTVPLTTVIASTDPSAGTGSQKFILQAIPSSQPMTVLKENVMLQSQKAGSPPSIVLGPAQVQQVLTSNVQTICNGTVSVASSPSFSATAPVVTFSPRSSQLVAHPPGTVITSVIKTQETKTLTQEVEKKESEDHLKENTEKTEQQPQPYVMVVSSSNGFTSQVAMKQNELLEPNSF
SPIB, sequence (Q01892 whole entry): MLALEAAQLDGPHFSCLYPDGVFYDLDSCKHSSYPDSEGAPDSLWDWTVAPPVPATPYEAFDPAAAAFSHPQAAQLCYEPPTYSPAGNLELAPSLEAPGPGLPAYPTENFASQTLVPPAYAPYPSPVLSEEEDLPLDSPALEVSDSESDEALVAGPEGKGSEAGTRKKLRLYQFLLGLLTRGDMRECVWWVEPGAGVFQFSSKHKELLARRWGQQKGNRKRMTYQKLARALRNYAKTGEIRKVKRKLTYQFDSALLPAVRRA

For AATCAA, the binding signal in [1] was 1.1 fold enrichment (6-mer frequency, TF over GST control); in assay [2] it was 1.18 fold enrichment (6-mer frequency, TF over GST control); in [3] it was 1.15 fold enrichment (6-mer frequency, TF over GST control); in assay [4] it was 1.21 fold enrichment (6-mer frequency, TF over GST control); in assay [5] it was 1.17 fold enrichment (6-mer frequency, TF over GST control); in [6], 1.12 fold enrichment (6-mer frequency, TF over GST control). The binding signal was 1.15 fold enrichment (6-mer frequency, TF over GST control) in assay [7]; 1.14 fold enrichment (6-mer frequency, TF over GST control) in assay [8]; 1.14 fold enrichment (6-mer frequency, TF over GST control) in [9].
In the case of ACCTGC, the binding signal in [1] was 1.37 fold enrichment (6-mer frequency, TF over GST control); in [2], 1.52 fold enrichment (6-mer frequency, TF over GST control); in [3] it was 1.39 fold enrichment (6-mer frequency, TF over GST control); in assay [4], 1.39 fold enrichment (6-mer frequency, TF over GST control); in assay [5], 1.54 fold enrichment (6-mer frequency, TF over GST control); in assay [6] it was 1.67 fold enrichment (6-mer frequency, TF over GST control). Also, the binding signal in [7] is 1.46 fold enrichment (6-mer frequency, TF over GST control); in assay [8], 1.39 fold enrichment (6-mer frequency, TF over GST control); in assay [9], 1.33 fold enrichment (6-mer frequency, TF over GST control).
As for TTAACG, the binding signal is 1.12 fold enrichment (6-mer frequency, TF over GST control) in assay [1]; 1.17 fold enrichment (6-mer frequency, TF over GST control) in assay [2]; 1.21 fold enrichment (6-mer frequency, TF over GST control) in assay [3]; 1.17 fold enrichment (6-mer frequency, TF over GST control) in assay [4]; 1.23 fold enrichment (6-mer frequency, TF over GST control) in [5]; 1.15 fold enrichment (6-mer frequency, TF over GST control) in [6]. The binding signal is 1.26 fold enrichment (6-mer frequency, TF over GST control) in [7]; 1.26 fold enrichment (6-mer frequency, TF over GST control) in assay [8]; 1.32 fold enrichment (6-mer frequency, TF over GST control) in [9].
As to TTTTTC, the binding signal in assay [1] was 1.21 fold enrichment (6-mer frequency, TF over GST control); in [2], 1.15 fold enrichment (6-mer frequency, TF over GST control); in [3], 1.32 fold enrichment (6-mer frequency, TF over GST control); in assay [4], 1.14 fold enrichment (6-mer frequency, TF over GST control); in assay [5], 1.22 fold enrichment (6-mer frequency, TF over GST control); in [6] it was 1.23 fold enrichment (6-mer frequency, TF over GST control). Also, the binding signal in [7] is 1.33 fold enrichment (6-mer frequency, TF over GST control); in assay [8], 1.14 fold enrichment (6-mer frequency, TF over GST control); in assay [9], 1.39 fold enrichment (6-mer frequency, TF over GST control).
On to TGGGAT, for which the binding signal in assay [1] was 1.12 fold enrichment (6-mer frequency, TF over GST control); in assay [2], 1.17 fold enrichment (6-mer frequency, TF over GST control); in [3], 1.3 fold enrichment (6-mer frequency, TF over GST control); in assay [4], 1.13 fold enrichment (6-mer frequency, TF over GST control); in assay [5], 1.25 fold enrichment (6-mer frequency, TF over GST control); in assay [6], 1.25 fold enrichment (6-mer frequency, TF over GST control). In addition, the binding signal is 1.29 fold enrichment (6-mer frequency, TF over GST control) in [7]; 1.24 fold enrichment (6-mer frequency, TF over GST control) in assay [8]; 1.17 fold enrichment (6-mer frequency, TF over GST control) in assay [9].
For the sequence CTTTTT, the binding signal was 1.22 fold enrichment (6-mer frequency, TF over GST control) in assay [1]; 1.16 fold enrichment (6-mer frequency, TF over GST control) in assay [2]; 1.32 fold enrichment (6-mer frequency, TF over GST control) in [3]; 1.25 fold enrichment (6-mer frequency, TF over GST control) in [4]; 1.31 fold enrichment (6-mer frequency, TF over GST control) in [5]; 1.17 fold enrichment (6-mer frequency, TF over GST control) in assay [6]. Besides, the binding signal in [7] was 1.88 fold enrichment (6-mer frequency, TF over GST control); in assay [8] it was 1.41 fold enrichment (6-mer frequency, TF over GST control); in assay [9], 1.37 fold enrichment (6-mer frequency, TF over GST control).
As for CACTTT, the binding signal in [1] was 1.25 fold enrichment (6-mer frequency, TF over GST control); in assay [2], 1.33 fold enrichment (6-mer frequency, TF over GST control); in assay [3], 1.21 fold enrichment (6-mer frequency, TF over GST control); in assay [4], 1.26 fold enrichment (6-mer frequency, TF over GST control); in assay [5], 1.35 fold enrichment (6-mer frequency, TF over GST control); in [6], 1.36 fold enrichment (6-mer frequency, TF over GST control). The binding signal is 1.39 fold enrichment (6-mer frequency, TF over GST control) in assay [7]; 1.37 fold enrichment (6-mer frequency, TF over GST control) in [8]; 1.29 fold enrichment (6-mer frequency, TF over GST control) in assay [9].
Turning to GATGTA, the binding signal in assay [1] was 1.29 fold enrichment (6-mer frequency, TF over GST control); in assay [2], 1.46 fold enrichment (6-mer frequency, TF over GST control); in assay [3] it was 1.21 fold enrichment (6-mer frequency, TF over GST control); in assay [4] it was 1.27 fold enrichment (6-mer frequency, TF over GST control); in assay [5], 1.26 fold enrichment (6-mer frequency, TF over GST control); in [6] it was 1.38 fold enrichment (6-mer frequency, TF over GST control). The binding signal is 1.3 fold enrichment (6-mer frequency, TF over GST control) in assay [7]; 1.31 fold enrichment (6-mer frequency, TF over GST control) in [8]; 1.35 fold enrichment (6-mer frequency, TF over GST control) in assay [9].
